PfHsp90 yeast 2 – growth inhibition of PfHsp90-expressing yeast, primary screen, antimalarial PfHsp90 inhibitor project, S. cerevisiae, BacTiter-Glo luminescence, single point, set 2 | BacTiter-Glo ATP, 48 h; yeast lacking PDR1 and PDR3 efflux regulators | inhibition, % at 9.4 µM | hit rate 0.32% among 310,000 | AID 504621, 2011;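 active = every replicate shows inhibition above about 80%, whatever the replicate mean, limit read from the data; inconclusive = mean inhibition reaches the set limit but some replicate falls short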;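 note: 0% = DMSO neutral controls and 100% = 20 µM radicicol positive controls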
Vif imaging – HIV Vif self-association inhibitors, primary screen, imaging, HEK293T, single point; HEK293T cells, Vif self-association by quenched fluorescence, 24 h; inhibition, % at 7.49 µM; hit rate 0.35% among 340,000; in the data active = inhibition above about 50%, passing the limit was not always enough; inconclusive = no clear call, values can overlap the other calls; inactive = below about 31%
MITF TRPM1 HTS – activators of MITF-driven TRPM1 promoter reporter, primary screen, cell-based, SK-MEL-5, luciferase, single point | SK-MEL-5 TRPM1-promoter luciferase, 24 h; % of positive control, neutral wells = 0 | activation, % at 12.5 µM | hit rate 0.75% among 300,000;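 active = mean activation of at least 80% with every replicate also reaching 80%; inconclusive = mean reaches 80% but some replicate falls short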;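 note: 0% = neutral control wells and 100% = parthenolide positive control wells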
Wnt act – Wnt/beta-catenin pathway activators, primary screen, cell-based, plate reader, single point; AID 743398, 2014; Wnt/beta-catenin reporter cell assay, activator; activation, % at 9.35 µM; hit rate 1.2% among 300,000; in the data active = activation above about 30%, passing the limit was not always enough; inconclusive = no clear call, values can overlap the other calls;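 note: 0% = neutral control wells and 100% = positive control wells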
esBAF inh – Bmi1 luciferase reporter increase in mESCs, primary screen, esBAF inhibitor project, mouse ES cells, Bmi1 luciferase knock-in, single point; hit rate 2% among 350,000; reporter increase, % at 12.5 µM; 24 h; 100% = twice the neutral-well signal; in the data active = activation above about 40%; inconclusive = no clear call, values can overlap the other calls;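 note: 0% = median of the plate's neutral control wells and 100% = double that signal; a rise in the Bmi1 reporter signal indicates esBAF inhibition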
Glyco luc inh – increase of ERlucT glycosylation luciferase signal, primary screen, N-linked glycosylation inhibitor project, D54 ERlucT cells, luminescence, set 2; hit rate 0.23% among 360,000; reporter increase, % at 12.5 µM; AID 588692, 2011; D54 ERlucT glycosylation luciferase reporter, 24 h; percent of 100 nM tunicamycin response;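 active = mean luciferase reporter signal, scaled so untreated is 0 and the glycosylation-blocking control 100, at or above a set limit in every replicate; inconclusive = mean reaches the limit but not every replicate does; inactive = mean below the limit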;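 note: luciferase carries N-glycosylation sites so blocking glycosylation raises the light; 0% = median of neutral control wells and 100% = median of 100 nM tunicamycin wells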
* = called active by the depositor; ? = inconclusive; nt = no result given. An excerpt weighted towards active compounds, which were near 3% of everything screened.

SMILES | PfHsp90 yeast 2 | Vif imaging | MITF TRPM1 HTS | Wnt act | esBAF inh | Glyco luc inh
CC(=O)c1ccc(C)cc1OC(=O)c1cccc(F)c1 | 6 | nt | -1 | -1 | -6 | 0
COc1ncccc1-c1nnn(-c2ccc(Cl)c(Cl)c2)n1 | -2 | 6 | 102* | 39* | 88* | -1
CC(C)(C)C(=O)Nc1ccc(N=Nc2ccccc2)cc1 | 13 | -5 | -19 | -8 | -61 | -22
ON=C1c2ccccc2-c2ccc(Br)cc21 | -18 | -2 | 1 | -1 | 4 | 0
Cc1cc(Cl)cc2sc(NC(=O)C3CC3)nc12 | 1 | 4 | 1 | 8 | 18 | 1
CC1=NN(c2ccccc2)C(=O)/C1=C/N(C)C | 3 | -5 | -4 | 4 | nt | 0
CCOC(=O)/C(=C/c1ccc(OC(=O)c2ccccc2)cc1)C(C)=O | 106* | 2 | -8 | nt | 1 | 9
COc1ccc(CCNC(=S)NC(=O)c2ccccc2)cc1C | -10 | -3 | -7 | 0 | 8 | -1
CCOCC(=O)Nc1ccc(C(=O)Nc2ccccc2Cl)cc1 | nt | nt | nt | 3 | nt | nt
CCOC(=O)N1CCN(C(=O)Cn2ncc3c2-c2ccccc2OC3)CC1 | 7 | nt | 6 | -2 | 4 | 0
COc1ccc(NC(=O)c2cccc(S(=O)(=O)N3CCN(C)CC3)c2)c(OC)c1 | 20 | 54* | 9 | 1 | 12 | 1
Cc1ccc(-c2nnc(CCC(=O)N(C)Cc3nccs3)o2)s1 | 4 | 1 | 40 | 4 | 44* | 1
CC(OC(=O)c1cccnc1)C(=O)Nc1ccc2c(c1)OCO2 (stereo unspecified) | 1 | 15 | 8 | -2 | nt | -2
COc1ccc2c(c1)Cc1sc(NC(=O)c3ccco3)nc1-2 | 26 | -8 | 65 | nt | 46* | 0
Cc1nc(-c2ccc(Cl)cc2)sc1C1(C)CC(c2ccc(OC(F)(F)F)cc2)=NO1 (stereo unspecified) | 17 | -4 | 22 | -1 | 20 | 4
COC(=O)c1ccc(Cn2c(C)c(C(=O)NCc3cccc(C(F)(F)F)c3)sc2=O)o1 | nt | -6 | nt | -5 | 16 | -1
COC(=O)c1nn(-c2ccccc2)c(-c2ccccc2)c1C(=O)c1ccccc1 | 8 | 50* | nt | nt | -14 | 0
COc1ccc(NC2=Nc3ccccc3CC2)cc1 | -25 | -2 | 91* | 39* | 9 | -6
Nc1ccc2oc(-c3cccc4ccccc34)nc2c1 | -9 | -2 | -46 | nt | -33 | -3
CN1/C(=C/C=C(/C#N)C(N)=O)C(C)(C)c2ccccc21 | 8 | -6 | -8 | nt | nt | 26*
N#C/C(=C\c1cccc([N+](=O)[O-])c1)C(=O)NCc1cccnc1 | -28 | -8 | -3 | nt | nt | 4
CC1CCCC(NC(=O)Cn2cc3c(n2)CCCCC3)C1C (stereo unspecified) | -7 | 0 | -4 | 0 | 0 | -2
Cc1cc(/C=C2\Sc3ccccc3N2C)cc(C)[n+]1CC1CCCO1 (stereo unspecified) | -40 | -5 | -72 | -19 | nt | 38*
Cc1cc2n(n1)C(c1cn(-c3ccccc3)nc1C)Nc1ccccc1-2 (stereo unspecified) | nt | -3 | 2 | -3 | -1 | 1
O=C(CN1C(=O)CCC1=O)Nc1nc2c(F)cc(F)cc2s1 | 6 | -8 | 6 | 1 | -2 | 0
SMILES | PfHsp90 yeast 2 | Vif imaging | MITF TRPM1 HTS | Wnt act | esBAF inh | Glyco luc inh
O=C(CNc1ccccc1F)N/N=C/C1CC=CCC1 (stereo unspecified) | 13 | 4 | 7 | -1 | nt | -1
COc1ccc(OCc2ccc(C(=O)O)cc2)cc1 | 13 | nt | 34 | nt | 51* | -4
COc1cc(SC)ccc1C(=O)Nc1ccccc1C#N | -10 | 27 | 27 | 3 | 43* | 1
C=CCNc1nc(-c2cccs2)c(CC(=O)O)s1 | 4 | -3 | 3 | 2 | 5 | 1
COc1ccc2oc(C(=O)N3CCN(S(=O)(=O)c4c(C)c(C)cc(C)c4C)CC3)c(C)c2c1 | -17 | 5 | nt | -3 | 51* | -6
Cc1ccc(NC(=O)C2OCCc3ccccc32)cc1C (stereo unspecified) | 8 | -5 | 68 | 2 | 58* | -3
Cc1ccc(-c2ccc(C3C(C#N)=C(N)Oc4n[nH]c(C)c43)o2)cc1 (stereo unspecified) | -8 | 2 | nt | -18 | 2 | 12
O=C(Nc1ccccc1Br)C1CCN(S(=O)(=O)c2cccs2)CC1 | -21 | 12 | 3 | -5 | 6 | 0
O=C(Nc1ccc(Br)cc1)N1CCc2ccccc2C1 | 37 | -7 | 60 | 20 | nt | 8
OC1CCCN(Cc2ccc3ccc4cccc5ccc2c3c45)C1 (stereo unspecified) | 6 | -5 | 4 | nt | -7 | 57*
C=CCn1c(C)cc(C(=O)CSc2nnc(NC(C)C)s2)c1C | 10 | nt | -3 | nt | nt | -3
Cc1ccc(-c2nnc(SCC#CCOC(=O)c3cccs3)o2)cc1 | nt | -2 | nt | 11 | nt | 3
Cc1ccccc1S(=O)(=O)N(C)C[C@H]1OCc2ccccc2-c2c(n(C)c3ccccc23)C(=O)N([C@H](C)CO)C[C@@H]1C | nt | nt | nt | nt | -3 | nt
CC(=O)c1c(C)[nH]c(C(=O)NCCc2cccc(C)c2)c1C | 4 | 6 | 64 | 9 | 75* | 0
O=C(Nc1nc2ccc(Cl)cc2s1)C1CC1 | -18 | -12 | nt | 60* | nt | -2
O=C(c1cc(-c2ccc3c(c2)OCO3)on1)N1CCCCC1 | 13 | 4 | 11 | 29 | -66 | -18
CCn1cc(C(=O)N[C@H](C(=O)NCCCN2CCOCC2)C(C)C)c(=O)c2cc3c(cc21)OCO3 | 0 | -3 | 2 | 0 | 5 | 3
CCOc1cc(C(=O)Nc2ccc(N3CCOCC3)cc2)cc(Br)c1OC | nt | 9 | -21 | -5 | -4 | 32*
Cc1ccc(NC(=O)O/N=C/c2ccc(F)cc2)cc1 | 1 | 6 | nt | 7 | 56* | 0
COc1ccc(/C=N/N(C)C2=NS(=O)(=O)c3ccccc32)cc1 | -14 | 6 | 5 | -1 | -5 | 2
O=C(NC1CC1)c1ccc2c(Cl)c3c(nc2c1)CCCC3 | nt | -4 | 71 | 22 | 47* | -1
Cc1ccc2oc(C(=O)Nc3nnc(C)s3)c(C)c2c1 | -19 | nt | 44 | 57* | 65* | 0
CN(C)S(=O)(=O)N1CCN(c2cc(Cl)ccc2Cl)CC1 | 2 | nt | -2 | nt | 0 | 0
O=C(NC1CCCCCCC1)C1CCN(S(=O)(=O)N2CCCC2)CC1 | 0 | -2 | 0 | nt | 5 | -3
